Laboratory results from PubChem BioAssay AID602293 (National Center for Advancing Translational Sciences (NCATS), 2012).
Out of some 1,300 compounds screened, about 30 (2%) were called active. About 10% were inconclusive and are not listed. Only a selection was taken, and actives are over-represented in it overall. Values without a mark were called inactive. Calls come from the whole dose curve; as a rule, active = well fitted inhibition curve with a large enough effect; inconclusive = small, poorly fitted or top-dose-only effect; inactive = flat fitted curve, though single readings scatter.

Assay: qHTS for antagonists of the Thyroid Stimulation Hormone Receptor: Hit Validation in HTRF Activity in a Luteinizing Hormone Receptor Cell Line
Settings: LHR-expressing cell line, cAMP HTRF, antagonist mode; series mostly up to 58 µM; activity change, negative = inhibition: at the top concentration
Description: The thyroid-stimulating hormone receptor (TSHR) is a member of the 7 trans-membrane-spanning receptor (7TMR) family of cell surface receptors. TSHR-mediated hyperthyroidism is important in thyroid pathology. The development of small molecule antagonists of TSHR may lead to therapeutic approaches for TSHR-mediated hyperthyroidism caused by constitutively activating mutations or stimulating auto-antibodies associated with Graves' disease. Graves' disease is the leading cause of hyperthyroidism and is caused by autoantibodies that stimulate TSHR (TsAbs) causing thyroid growth and unregulated overproduction of thyroid hormones and existing treatments have liabilities (agranulocytosis). In addition, TSHRs are known to be expressed in multiple extrathyroidal tissues including bone, brain, kidney, testis, fat and cells of the immune system but the role of the TSHR in these tissues is not clear. Therefore, TSHR antagonists/inverse agonists could be used as probes of extrathyroidal TSHR function. Finally, TSHR inverse agonists, which are a subclass of antagonists that inhibit agonist-independent (or basal or constitutive) TSHR signaling, could be used to inhibit TSH-independent signaling in patients with recurrent or metastatic thyroid cancer who are receiving thyroid hormone to suppress TSH.
In collaboration between scientist from the NCGC and the NIDDK, a miniaturized HTRF high-throughput screen was developed. It's a cell based assay, where an anti cAMP antibody contains a fluorescent cryptate tag (excitation 337 nm; emission 620 nm) and the acceptor is cAMP-d2 (excitation 620 nm; emission 665 nm). When antibody and cAMP-d2 interact and are excited by a 337 nm light, a FRET occurs resulting in emission at 665 nm. The assay is competition between cAMP-d2 and cAMP (from the cell lysate). The homogeneous protocol allows for one step dispense after stimulation that is automation friendly. In order to confirm specificity of the compounds to the TSHR, a confirmatory assay was conducted on a similar family member, the Luteinizing Hormone (LH) receptor, transfected into a HEK 293 cell line, using an orthogonal detection technology to measure cAMP stimulation: antibody-based Homogeneous Time Resolved Fluorescence (HTRF).
NIH Chemical Genomics Center [NCGC]
NIH Molecular Libraries Probe Centers Network [MLPCN]
Assay Provider: Marvin Gershengorn, NIDDK
Homogeneous Time Resolved Fluorescence (HTRF) cAMP Assay. HEK 293 cells stably transfected with a vector containing the LH receptor and maintained under hygromycin selection were obtained from the laboratory of Dr. Marvin Gershengorn. Compounds were assayed using a HTRF cAMP detection kit (Cisbio) on the LH receptor transfected cell line. Briefly, 750 cells were plated in 2.5 ul/well of complete media (DMEM containing 10 % FCS, and 100 uM RO 20-1724) in 1536 well solid bottom white plates and 23 nl/well compound in DMSO solution or controls was added. Following 30 minute incubation at room temperature, 2.5 ul/well of labeled d2 cAMP and 2.5 ul/well of anti-cAMP antibody (both diluted 1:20 in lysis buffer) were added to each well using a flying reagent dispenser (Aurora Discovery, San Diego) . Plates were measured using the Envision plate reader (PerkinElmer, Boston, MA) with excitation at 330 nm and emissions of 615 nm and 660 nm.
% is set by controls: 0 for no effect and ±100 for the full control effect; potency is the fitted concentration of half-maximal effect.

SMILES | activity change, negative = inhibition [%] | Potency
O=C1S/C(=C\c2ccc(O)c([N+](=O)[O-])c2)C(=O)N1c1ccccc1Cl | 0.191 | –
COc1ccc(/C=N/n2c(SC)nnc(C(C)(C)C)c2=O)cc1 | -0.342 | –
CC(Sc1nnc(-c2cccs2)n1Cc1ccccc1)C(=O)NCc1ccc2c(c1)OCO2 (centres undefined) | -1.32 | –
O=[N+]([O-])c1c(Nc2cccc(O)c2)cc(Cl)c2nonc12 | – | 30.1 µM (active)
CCCCOc1ncnc2c1[nH]c1ccccc12 | -2.8 | –
CCC1CCCCN1S(=O)(=O)c1ccc(NC(=O)c2nc(S(C)(=O)=O)ncc2Cl)cc1 (centres undefined) | – | 30.1 µM (active)
O=C(Nc1ncc(S(=O)(=O)c2ccc([N+](=O)[O-])cc2)s1)c1cccc2ccccc12 | 0.232 | –
CCOC(=O)CCCCCC(=O)Nc1ccc2c(c1)CC(=O)N([C@H](C)CO)C[C@@H](C)[C@H](CN(C)Cc1ccc3c(c1)OCO3)O2 | 1.07 | –
COc1ccc(NC(=O)/C(Cl)=C(/Cl)S(=O)Cc2ccccc2Cl)cn1 (centres undefined) | – | 37.9 µM (active)
CCSc1nsc(NC(=O)Nc2cccc(OC)c2)n1 | 1.44 | –
CC1Cc2ccccc2N1C(=O)COC(=O)/C=C/c1ccc(F)cc1 (centres undefined) | -0.809 | –
CCOC(=O)N1CCN(C(=O)c2ccc3c(c2)N=C(CC)c2cc(C)ccc2S3)CC1 | -1.95 | –
COc1cccc(NC(=O)Nc2nc(-c3ccc(OC)c(OC)c3)cs2)c1 | – | 13.5 µM (active)
O=C(Nc1ncc(S(=O)(=O)c2ccc([N+](=O)[O-])cc2)s1)c1ccccc1F | -0.0884 | –
Cc1ccc(C)c(N2CCN(C(=O)CCS(=O)(=O)c3ccc4c(c3)CCN4C(=O)C3CC3)CC2)c1 | 0.0752 | –
c1ccc2c(CSc3ncnc4nc[nH]c34)cccc2c1 | 1.84 | –
CCS(=O)(=O)c1ncc(Cl)c(C(=O)Nc2ccc(S(=O)(=O)N(C)c3ccccc3)cc2)n1 | – | 42.6 µM (active)
Cn1c2c(c(=O)[nH]c1=O)C(c1ccc(O)cc1)C1=C(N2)c2ccccc2C1=O (centres undefined) | -0.454 | –
CCn1nc([N+](=O)[O-])c(C(C#N)c2nc3cc(C(F)(F)F)ccc3s2)c(Cl)c1=O (centres undefined) | -0.764 | –
O=C(OCn1ncc(Cl)c(Cl)c1=O)c1ccccc1Cl | -5.91 | –
Cc1onc(-c2ccccc2Cl)c1C(=O)NC(=S)Nc1ccc(C(C)C)cc1 | -0.899 | –
CN(C)S(=O)(=O)c1cccc(-c2nnc(SCc3ccc4c(c3)OCCO4)o2)c1 | -1.33 | –
COc1ccccc1N1CCN(c2nc(C)nc3c2oc2ccccc23)CC1 | 1.31 | –
O=C(Nc1ccc(Cl)c(Cl)c1)Nc1ccccc1O | -3.37 | –
Cc1cc(OCC(=O)Nc2cccc(S(=O)(=O)N3CCCC3)c2)ccc1Cl | -2.78 | –

SMILES | activity change, negative = inhibition [%] | Potency
CCCC(=NC(C)CC)C1=C(O)CC(c2ccccc2)CC1=O (centres undefined) | -1.47 | –
Cc1cc(OCc2cc(C(=O)N(C)C(C)c3ccccn3)no2)cc(C)c1Cl (centres undefined) | 0.705 | –
N#Cc1c(Cl)nsc1NC(=O)c1ccccc1 | -2.2 | –
CCc1ccccc1NC(=O)CN1CCN(C(=O)CNC(=O)Cc2cccc3ccccc23)CC1 | 1.56 | –
CCCCNC(=O)c1sc(=S)n2c1[nH]c(=O)c1ccccc12 | -0.118 | –
O=C(O)c1ccc(Cl)cc1Nc1nc2cc(Cl)ccc2o1 | -1.31 | –
Cc1c(Cl)sn(-c2ccc(Cl)cc2)c1=O | -7.13 | –
COc1ccc(-c2nc(CS(=O)CC(=O)NCc3ccccc3)c(C)o2)cc1OC (centres undefined) | 0.304 | –
O=C(Oc1c(Br)cc([N+](=O)[O-])cc1Br)c1cccnc1 | 1.3 | –
CC(=O)NC1=C(Nc2ccc(N(C)C)cc2)C(=O)c2ccccc2C1=O | -3.23 | –
COc1cc2cnc(-c3ccccc3)c(-c3ccc(C#N)cc3)c2cc1OC | -1.55 | –
CCCCn1c(-c2c(Cl)c(C)nn2C)n[nH]c1=S | 2.87 | –
Cc1ncsc1CCOC(=O)C1C2CC3CC(C2)CC1C3 (centres undefined) | -1.68 | –
O=C(COC(=O)c1ccccc1NS(=O)(=O)c1cccs1)NCC12CC3CC(CC(C3)C1)C2 | 1.8 | –
COc1ccc(S(=O)(=O)Nc2ccccc2C(=O)Nc2nc(-c3ccc(F)cc3)cs2)cc1OC | -2.16 | –
CC(C)c1ccccc1OCCNC(=O)c1cccnc1 | 2.01 | –
Cc1cccc(N(C(=O)c2nsc(Cl)c2Cl)C(C(=O)NC2CCCC2)c2ccc(O)cc2)c1C (centres undefined) | – | 12 µM (active)
COc1cccc(CN(C)C(=O)c2ccc(OCC(=O)Nc3cccc(C(F)(F)F)c3)c(OC)c2)c1 | -0.547 | –
CCN(CC)c1ccc2nc3ccccc3[n+](CC)c2c1 | – | 30.1 µM (active)
CCN(c1ccccc1)S(=O)(=O)c1ccc(NC(=O)c2nc(S(C)(=O)=O)ncc2Cl)cc1 | – | 33.8 µM (active)
O=C(NCCC1=CCCCC1)C(=O)NCC1OCCCN1S(=O)(=O)c1ccccc1 (centres undefined) | 3.6 | –
CSc1nnc(C(C)(C)C)c(=O)n1/N=C/c1c(O)ccc2ccccc12 | 1.35 | –
O=C(COc1ccc(Cl)cc1)Nc1ncc([N+](=O)[O-])s1 | -0.689 | –
O=C(N1CCN=C1SCc1cccnc1)C12CC3CC(CC(C3)C1)C2 | -1.74 | –
